Assay [1] addresses T1, Aspartate--tRNA(Asp/Asn) ligase (Mycobacterium tuberculosis (strain ATCC 25618 / H37Rv)) (UniProt P9WFW3).
T1 sequence (whole entry): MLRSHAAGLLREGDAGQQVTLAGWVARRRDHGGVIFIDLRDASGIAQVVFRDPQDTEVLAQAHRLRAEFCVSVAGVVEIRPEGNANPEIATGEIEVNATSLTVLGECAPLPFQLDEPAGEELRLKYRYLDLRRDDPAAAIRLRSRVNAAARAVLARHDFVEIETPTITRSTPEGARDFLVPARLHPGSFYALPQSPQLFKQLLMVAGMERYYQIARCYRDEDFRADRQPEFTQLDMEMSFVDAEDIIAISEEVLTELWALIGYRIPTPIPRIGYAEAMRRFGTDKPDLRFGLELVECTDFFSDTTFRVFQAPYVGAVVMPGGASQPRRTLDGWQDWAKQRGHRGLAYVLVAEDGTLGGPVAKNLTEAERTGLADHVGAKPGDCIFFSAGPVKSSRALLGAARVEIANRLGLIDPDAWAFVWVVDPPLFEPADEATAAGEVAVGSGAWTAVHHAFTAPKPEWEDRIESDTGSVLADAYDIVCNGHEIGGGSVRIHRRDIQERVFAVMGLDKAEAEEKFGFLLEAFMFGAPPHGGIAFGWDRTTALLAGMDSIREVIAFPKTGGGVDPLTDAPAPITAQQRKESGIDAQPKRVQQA
The experiment in a line: Assay for Asp RNA synthetase-1 from Mycobacterium tuberculosis. It is filed as functional. The following applies: 30 µM. On the set-up: scale not given: direction of the effect not stated beside the values.

Assay [2] addresses Shiga toxin 2 (Escherichia coli O157:H7) (UniProt P09385+P09386). The assay can be described thus: E. coli 0.157:H7 Shiga Toxin SOP - stx2 screening assay. The following applies: 30 µM. It counts as functional. On the set-up: scale not given: direction of the effect not stated beside the values.

Molecules are shown by their SMILES.

On to `Cc1[nH]ccc1C(=O)N1CCC(c2nnc(Cn3ccnc3)n2C)CC1`, for which the Percent Effect in assay [1] is -1.28%; in assay [2] it was -20.6%.

Consider `O=C(c1cnc(-c2cccs2)s1)N1CCCN2CCCC2C1` (centres undefined), for which the Percent Effect is 8.86% in assay [1] and 1.08% in assay [2].

As to `Cc1cn(-c2ccccc2)nc1NS(=O)(=O)c1cc(C(=O)O)cs1`, the Percent Effect in assay [1] is 5.52%; in assay [2], -40%.

As for `Cc1noc(C2CCN(C(=O)CN(C)c3ccc(Cl)cn3)CC2)n1`, the Percent Effect in assay [1] is -1.59%; in assay [2], -21.6%.

Consider `COc1ccc(C(=O)N2CCCC(C)C2)cc1F` (centres undefined), for which the Percent Effect came out at 0.26% in assay [1] and 13.7% in assay [2].

Regarding `Cc1csc(CNC(=O)NCC(O)c2cccc(Cl)c2)n1` (centres undefined), the Percent Effect in assay [1] was 3.71%; in assay [2], -10.8%.

Turning to `Cc1cc(C)cc(-c2cccc(CC3(C(=O)O)CCOCC3)c2)c1`, the Percent Effect in assay [1] is 2.93%; in assay [2], -30%.

As for `CC(C)c1cc(NCC(O)CO)n2nccc2n1` (centres undefined), the results for the Percent Effect in assay [1] and in assay [2] were -1.68% and -0.898%, respectively.

Take `CN(C)C(C(=O)N1CCC(N2CCSCC2)CC1)c1ccccc1F` (centres undefined): the Percent Effect in assay [1] is -8.47%; in assay [2], -3.63%.

With `CCc1cc(N[C@H]2CC[C@H](O)CC2)n2nc(C)c(C)c2n1`, the results for the Percent Effect in assay [1] and in assay [2] were 1.45% and -12.4%, respectively.

As to `COC(=O)C(c1cc(F)ccc1F)N(C)C(=O)c1cccnc1O` (centres undefined), the Percent Effect in assay [1] was -4.32%; in assay [2] it was 8.11%.

Turning to `CC(C)c1csc(C2CCCN(C(=O)c3ncccn3)C2)n1` (centres undefined), the Percent Effect was -2.21% in assay [1] and -20% in assay [2].

Regarding `O=C(NCC1CC1)Nc1cccc(N2CCN(CC3CC3)CC2)c1`, the Percent Effect in assay [1] is -1.59%; in assay [2], -38.1%.

Consider `CC(NC(=O)Cn1cccn1)c1ccc2c(c1)OCCCO2` (centres undefined), for which the Percent Effect in assay [1] was -2.88%; in assay [2], -69%.

With `CC(=O)N1CCOCC2(CCN(Cc3ccc(C)s3)CC2)C1`, the values for the Percent Effect in assay [1] and in assay [2] were 0.408% and -23.3%, respectively.

Take `Cc1occc1C(=O)N1CCC2(CCC(=O)N(CC(N)=O)C2)CC1`: the Percent Effect in assay [1] was -2.4%; in assay [2], -17.1%.

Turning to `CC(C)NC(=O)c1nnn(-c2cccc(C(F)(F)F)c2)c1C1CC1`, the results for the Percent Effect in assay [1] and in assay [2] were -2.65% and 8.87%, respectively.

Consider `Cc1cccnc1CN1CCC(c2nnc(Cn3cccn3)n2C)CC1`, for which the Percent Effect in assay [1] is -1.2%; in assay [2], -18.5%.

For the compound `COCCN1CCC2(CC1)CN(C(=O)N(C)C)c1ccc(C)cc12`, the Percent Effect in assay [1] was 0.0764%; in assay [2] it was -2.72%.

Take `CCc1nccn1C1CCCN(C(=O)c2cnn3ccc(C)nc23)C1` (centres undefined): the Percent Effect in assay [1] turned out to be 0.632%; in assay [2], 11.2%.

Consider `CC(C)N1CCO[C@H]2CN(C(=O)c3ccoc3)C[C@H]21`, for which the results for the Percent Effect in assay [1] and in assay [2] were 8.86% and -1.73%, respectively.

Take `Cc1nn(C)c(C)c1CNCc1ccc(N2CCOCC2)nc1`: the Percent Effect is 2.11% in assay [1] and -24.1% in assay [2].

Consider `COCCOCC(=O)Nc1ccc(C)cc1F`, for which the Percent Effect in assay [1] was -1.8%; in assay [2] it was 2.25%.

Consider `Cc1noc(CN(Cc2ccc3c(c2)OCO3)Cc2ccc(C)o2)n1`, for which the results for the Percent Effect in assay [1] and in assay [2] were 13.9% and 29%, respectively.

As for `Cn1cccc1C(=O)N1CCC2(CC1)CN(c1ccccn1)CCO2`, the Percent Effect in assay [1] was 7.46%; in assay [2], -7.72%.

As to `CCNC(=O)c1nc2c(s1)CCCN2S(C)(=O)=O`, the Percent Effect in assay [1] was 7.8%; in assay [2] it was -17.3%.

With `CN(C)C(=O)CNC(=O)Nc1cccc(Cl)c1SC(F)F`, the figures for the Percent Effect in assay [1] and in assay [2] were 4.9% and -5.26%, respectively.

`Cc1cnn(CC2CCCN2Cc2coc(-c3cccs3)n2)c1` (centres undefined): the Percent Effect in assay [1] came to 1.41%; in assay [2] it was 4.89%.

Turning to `Cc1[nH]/c(=N\C(=O)c2csc(NC3CC3)n2)sc1C`, the figures for the Percent Effect in assay [1] and in assay [2] were -4.09% and 7.35%, respectively.

For the compound `NC(=O)C1(CCCc2cccnc2)CCCN(c2ncccn2)C1` (centres undefined), the Percent Effect in assay [1] was -0.456%; in assay [2], -4.97%.

Take `COc1ccc(C2CC(=O)Nc3c2nc2n3CCCC2)cc1OC` (centres undefined): the Percent Effect stood at 0.342% in assay [1] and 0.28% in assay [2].

Consider `COCC1CN(C(=O)c2cccn2C)Cc2nccn2C1` (centres undefined), for which the Percent Effect in assay [1] was -0.897%; in assay [2] it was -15.6%.

Consider `CN(Cc1ccc(Cl)s1)C(=O)NCc1nnc2n1CCC2`, for which the Percent Effect in assay [1] was 0%; in assay [2], 27.4%.

Consider `CC[C@@H]1N(Cc2ccsc2)CCC[C@]12CCC(=O)N2C`, for which the Percent Effect was -1.82% in assay [1] and 5.09% in assay [2].

On to `CCc1nccn1C1CCCN(C(=O)c2ccc3[nH]cnc3c2)C1` (centres undefined), for which the Percent Effect turned out to be 0.869% in assay [1] and 11.5% in assay [2].

As for `O=C(C1CC=CC1)N1CCc2c(COCc3ccncc3)cncc2C1`, the results for the Percent Effect in assay [1] and in assay [2] were -3.81% and -51.1%, respectively.

With `CC(=O)N1CCCC1c1cc(N2CCN(C3CCCC3)CC2)cc(C)n1` (centres undefined), the Percent Effect was -4.16% in assay [1] and 5% in assay [2].

Consider `CN(CCNC(=O)c1scnc1Cl)c1ccccc1`, for which the Percent Effect was 2.87% in assay [1] and -17.4% in assay [2].

For the compound `Nc1nccc(NCc2cc3n(n2)CCCN(C2CCCCC2)C3)n1`, the Percent Effect in assay [1] was -6%; in assay [2], -9.53%.

On to `O=c1[nH]c(CN(Cc2ccco2)C2CCCC2)nc2ccccc12`, for which the Percent Effect in assay [1] is -3.64%; in assay [2], -24.3%.

As to `c1cc2n(n1)CC(CNCc1ccc(OCC3CC3)nc1)CN2` (centres undefined), the Percent Effect in assay [1] is 0.395%; in assay [2] it was -66.4%.

Take `CCCc1cc(C(=O)N(C)Cc2cccc3ncccc23)n(C)n1`: the figures for the Percent Effect in assay [1] and in assay [2] were -1.28% and -12.5%, respectively.

In the case of `CCOC(=O)CNC(=O)c1cccnc1Oc1ccc(Cl)cc1`, the Percent Effect is -1.89% in assay [1] and 6.74% in assay [2].

Consider `CN1CCOC(CNCc2nc(-c3ccccc3)cs2)C1` (centres undefined), for which the Percent Effect in assay [1] was -7.57%; in assay [2], -26%.

As to `Cc1ccc(C(=O)N2CCC3(CC2)CC(N2CCCC2)C3)cc1`, the Percent Effect in assay [1] was 0.137%; in assay [2] it was -9.41%.

Take `CCN(CC)c1ccc(NS(=O)(=O)c2cnn(C)c2)cn1`: the Percent Effect is 2.14% in assay [1] and -30.7% in assay [2].

For `Cc1ccoc1-c1nnc(CNCC2CCCN2c2cccnn2)o1` (centres undefined), the figures for the Percent Effect in assay [1] and in assay [2] were -2.62% and 5.85%, respectively.

The values are drawn from ChEMBL document CHEMBL3988442, “University of Dundee, Small-Polar-MMV Screening Library” (2021).
